The supplement of paper PMC6555819

Assays:
Experiment in all cases: PBM binding z-score (relative to random genomic background probes); higher = stronger binding; sequences stand for … in GC…GCGATTGACAGCGTAGAATGAAGG
[1] = system: FXR:RXRa (NR concentration 270 nM, RXRa partner concentration 90 nM)
Method in brief: (§1)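 Regression normalization was applied to scanned fluorescence from custom Agilent 4×180K protein-binding microarrays. Before scanning, arrays were incubated 1 h with ligand-free nuclear receptor dimers, and binding was detected with antibodies against each partner (one per run). Binding z-scores use the random background probes as reference.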

[2] = system: LXRa:RXRa (NR concentration 270 nM, RXRa partner concentration 90 nM)
Method in brief: as §1

[3] = system: LXRa homodimer (NR concentration 270 nM)
Method in brief: as §1

[4] = system: LXRb:RXRa (NR concentration 270 nM, RXRa partner concentration 90 nM)
Method in brief: as §1

[5] = system: LXRb homodimer (NR concentration 270 nM)
Method in brief: as §1

[6] = system: PPARa:RXRa (NR concentration 270 nM, RXRa partner concentration 90 nM)
Method in brief: as §1

[7] = system: PPARg:RXRa (NR concentration 180 nM, RXRa partner concentration 90 nM)
Method in brief: as §1

[8] = system: PPARg:RXRa 270nM:90nM, anti-RXR (NR concentration 270 nM, RXRa partner concentration 90 nM)
Method in brief: as §1

[9] = system: PPARg:RXRa 30nM:10nM, anti-RXR (NR concentration 30 nM, RXRa partner concentration 10 nM)
Method in brief: as §1

[10] = system: PPARg:RXRa 90nM:30nM, anti-RXR (NR concentration 90 nM, RXRa partner concentration 30 nM)
Method in brief: as §1

| Sequence | PBM binding z-score [1] | PBM binding z-score [2] | PBM binding z-score [3] | PBM binding z-score [4] | PBM binding z-score [5] | PBM binding z-score [6] | PBM binding z-score [7] | PBM binding z-score [8] | PBM binding z-score [9] | PBM binding z-score [10] |
| --- | --- | --- | --- | --- | --- | --- | --- | --- | --- | --- |
| CGTCAAAGTTCAAGGTAAGGTAACAGAAAGCAGC | 6.16 | 5.4 | 2.37 | 3.29 | 0.542 | 4.69 | 4.19 | 4.91 | 1.78 | 3.67 |
| CTCGAAAGTTCGTGCTCAGGTGAGTATACCAAAC | 0.841 | 1 | 0.162 | 1.03 | -0.134 | 1.39 | -0.262 | 0.502 | 0.0705 | 0.433 |
| AGAACGAGGGCACGCTGAGATGATAGCAGAGTAG | 0.695 | 0.423 | -0.425 | 0.0557 | -0.697 | 2.1 | 2.33 | 1.98 | 0.819 | 1.41 |
| TCAGACAGGTGAAGGTAACTCTGGTACGCAGTCG | 0.419 | 2.39 | -0.038 | 1.46 | -0.229 | 1.23 | 0.517 | 2.02 | 3.66 | 2.66 |
| CGTCCAAGGTCAGAGAGGACAGTGAATGCCGAGT | 4.64 | 3.42 | 0.241 | 2.28 | -0.021 | 3.85 | 2.24 | 2.75 | 0.355 | 1.59 |
| AGAATGAGGTTATTAAGCTCAGGGAATTGCGGTC | 1.57 | 1.14 | -0.316 | 0.747 | -0.299 | 2.6 | 0.995 | 1.26 | -0.0679 | 0.636 |
| GGAACGAGGGCAAAGTGGATAGCATCTGTCGACG | 0.8 | 0.482 | -0.564 | 0.23 | -0.66 | 2.86 | 4.34 | 5.37 | 3.71 | 5.67 |
| GCAGACAGGTGCAACGCAGGTAACTCAGGGTGGC | -0.722 | -0.509 | -0.668 | -0.958 | -1.31 | -0.475 | 0.119 | -0.844 | -0.761 | -0.904 |
| CCTCGGAGGACCACAGGAGGTCAGAGCTGCCAGA | 0.729 | 1.79 | 0.525 | 1.3 | -0.715 | 1.97 | 0.00464 | 0.0668 | -0.599 | -0.575 |
